Screening results from PubChem BioAssay.
Only some compounds are listed: those with a hit (about 4.5% of all), similar ones and a draw of the others.
DAX1 inh-1 = inhibitors of DAX1 repression of SF-1 activated StAR promoter. HEK293T StAR-luciferase reporter, SF-1/DAX-1 repression relief. inhibition, % at 6.8 µM. 370,000 tested, 1.1% active. AID 652010;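 active = inhibition above the mean over all tested compounds plus 3 SD, cut at about 3.6% in these data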;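 also: 0% = DAX-1 cells with DMSO and 100% = cells lacking DAX-1 with DMSO; higher inhibition means more luminescence from relief of DAX-1 repression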
ssDAF12 agonist = activates DAF-12 receptor from parasite S. stercoralis; HEK293 ssDAF-12/GRIP1 lit1-tk-luc reporter, luminescence; % of 3 µM dafachronic acid response; activation, % at 6.8 µM; 370,000 tested, 1% active;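 active = activation above the mean over all tested compounds plus 3 SD, cut at about 0.9% in these data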;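 also: 0% = DMSO-only wells and 100% = 3 µM delta7-dafachronic acid wells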
hgDAF-12 ag = hgDAF-12 agonism, primary luciferase screen. activation, % at 6.8 µM. 370,000 tested, 1.8% active. HEK293 GAL4-hgDAF12 UAS-luciferase reporter, agonist luminescence; normalized to butyrate control;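 active = activation above a cutoff set at the mean of all screened compounds plus 3 SD, cut at about 10% in these data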;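 also: 0% = DMSO wells and 100% = sodium butyrate wells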
DAX1 inh-2 = NR0B1 (DAX1) inhibition; HEK293 Gal4-DAX1 luciferase reporter, luminescence; inhibition, % at 6.75 µM; 340,000 tested, 0.99% active; AID 504766;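 active = inhibition above the mean over all tested compounds plus 3 SD, cut at about 4.2% in these data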;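 also: 0% = DAX1-transfected cells with DMSO and 100% = empty-vector control cells with DMSO; inhibition shows as a rise in luminescence from relieved DAX1 repression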
Target sequence (P51843 207-470 limits assumed): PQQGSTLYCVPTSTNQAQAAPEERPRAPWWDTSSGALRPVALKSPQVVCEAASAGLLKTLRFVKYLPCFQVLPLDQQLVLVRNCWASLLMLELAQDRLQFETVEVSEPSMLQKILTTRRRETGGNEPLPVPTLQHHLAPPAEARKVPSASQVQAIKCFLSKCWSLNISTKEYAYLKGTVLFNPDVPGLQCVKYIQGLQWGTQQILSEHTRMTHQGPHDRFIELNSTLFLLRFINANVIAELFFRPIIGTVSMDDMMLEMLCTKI
hcDAF-12 act = activates DAF-12 receptor from parasite H. contortus; HEK293 hcDAF-12 lit1-tk-luc reporter, luminescence; 0% DMSO, 100% Δ7-dafachronic acid; activation, % at 6.8 µM; 370,000 tested, 1.4% active;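 active = activation above the mean of all tested compounds plus 3 SD, cut at about 5.5% in these data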;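 also: 100% = response to 3 µM Δ7-dafachronic acid high control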
GAA850 FXN act = frataxin GAA850 promoter activation; HEK293 lucGAA850 FXN promoter luciferase reporter, 24 h; percent of 10 µM SAHA response; activation, % at 6 µM; 360,000 tested, 0.56% active; AID 540364;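 active = activation above the average of all compounds screened plus 3 SD, cutoff fixed separately per campaign, cut at about 7.5% in these data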;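 also: 0% = DMSO wells and 100% = 10 µM SAHA wells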
* = called active by the depositor; nt = no result shown.

SMILES | DAX1 inh-1 | ssDAF12 agonist | hgDAF-12 ag | DAX1 inh-2 | hcDAF-12 act | GAA850 FXN act
Cc1cccc(NC(=O)CSc2ncnc3nc[nH]c23)c1 | -0.3 | -1.4 | -1.7 | 0.0 | -1.7 | -0.4
COc1ccc(Cc2c(-c3ccccc3)nc3c4ccccc4ccn23)c(C)c1 | -0.5 | -0.3 | 9.1 | nt | 5.6* | nt
CN(Cc1ccccc1)C(=O)OCc1cn(Cc2cccc(F)c2)nn1 | -0.2 | -1.0 | 0.0 | nt | 0.4 | nt
O=C(NNS(=O)(=O)c1ccc(Cl)cc1Cl)c1cc2ncc(C(F)(F)F)cc2s1 | -0.1 | 0.7 | 3.9 | -1.4 | 6.0* | 1.9
COCc1c(C(=O)OCC(=O)N2c3ccccc3CC2C)oc2ccccc12 (stereo not drawn) | 0.2 | -1.2 | 0.5 | -0.2 | 1.2 | 2.2
Cc1cccc(C(=O)Nc2ccccc2C(=O)Nc2ccc(C(=O)O)cc2)c1 | 0.1 | -1.4 | -0.3 | 6.6* | 0.3 | 0.2
C/C(=N\NC(=O)c1ccc(Cl)c(Cl)c1)c1ccc(Br)s1 | 0.1 | -1.2 | 3.0 | 1.1 | 2.8 | 1.6
Nc1nnc(/C=C/c2ccccc2)s1 | 0.9 | -0.9 | 6.1 | -0.5 | 5.8* | 5.1
CCCc1nc2c3ccccc3ccn2c1Cc1cccc(F)c1 | 1.9 | 1.1* | 9.8 | nt | 4.7 | nt
O=C(CN1C(=O)C2CC=CCC2C1=O)Nc1nc2ccccc2[nH]1 (stereo not drawn) | 0.4 | -0.3 | 1.9 | 5.4* | 1.5 | -2.6
Cc1ccc(C(=O)Nc2nc(C)c(C(=O)N(C)C)s2)o1 | 4.4* | -0.7 | 2.1 | 1.7 | 1.7 | 4.3
COc1cc(NC(=O)c2ccccc2)c(C)cc1NC(=O)CSc1nnc(-c2ccccc2F)n1-c1ccc(C)cc1 | -3.1 | -0.4 | 1.0 | nt | 0.2 | nt
O=C1c2ccccc2C(c2nnnn2Cc2ccccc2)N1Cc1cccnc1 (stereo not drawn) | 2.1 | -1.5 | -2.7 | nt | -0.7 | nt
COc1ccc(C(CC(=O)c2ccc(C)cc2)Sc2ccccc2N)cc1 (stereo not drawn) | 2.8 | 0.4 | 5.5 | 0.9 | 5.7* | 3.4
O=c1ccn(-c2ccccc2)[nH]1 | -0.3 | -1.4 | 2.9 | 4.4* | -0.2 | -0.9
CC(=O)c1c(C)[nH]c(C(=O)NCCc2ccccc2)c1C | 2.7 | 0.1 | 8.7 | 3.1 | 2.5 | 2.8
O=C(Nc1nc(-c2ccc3c(c2)OCO3)cs1)C1CC1 | 3.0 | 0.6 | 11.1* | 2.5 | 2.6 | 5.1
O=C(NCCc1ccccc1)OCc1cn(Cc2ccc(Cl)cc2)nn1 | 0.8 | -0.7 | 1.9 | nt | -1.5 | nt
OC(COCc1ccccc1)COCc1ccccc1 | 1.2 | -1.2 | -0.6 | -1.4 | -0.7 | -0.4
COC(=O)CC[C@@H](/C=C/C(=O)OC(C)(C)C)Sc1ccc(C(C)(C)C)cc1 | -0.5 | -0.8 | 0.8 | nt | -1.8 | nt
Cc1c(OCC(=O)N[C@H](C(=O)O)c2ccccc2)ccc2c3c(c(=O)oc12)CCCC3 | 0.1 | -1.3 | -1.2 | 4.3* | 0.2 | -1.5
CCOC(=O)NC(=O)c1cn(Nc2ncc(Cl)cc2C(F)(F)F)c(=O)[nH]c1=O | -0.3 | -1.8 | -0.8 | 6.2* | 0.2 | 0.5
Cc1cccc(S(=O)(=O)NNC(=O)c2cc(-c3ccc(F)cc3)nc3ccccc23)c1 | 0.5 | -1.4 | 3.4 | 4.3* | -2.3 | -0.2
O=C(COC(=O)C1CC1)Nc1ccc(N=Nc2ccccc2)cc1 | 2.7 | 0.8 | 13.0* | 2.1 | 3.9 | 5.6
O=C(COC(=O)c1ccc(Sc2ncn[nH]2)c([N+](=O)[O-])c1)Nc1cccc(Cl)c1F | -0.7 | -1.1 | -0.2 | nt | 1.9 | nt
SMILES | DAX1 inh-1 | ssDAF12 agonist | hgDAF-12 ag | DAX1 inh-2 | hcDAF-12 act | GAA850 FXN act
Cc1ccc(-n2ncc3c(SCc4ccccc4)ncnc32)cc1 | 2.2 | -0.3 | 12.5* | 1.4 | 6.5* | 4.6
O=C1Cc2ccccc2C(=O)N1OCc1ccc(Cl)cc1 | 0.1 | 0.9* | -0.5 | -1.0 | 3.0 | 2.2
c1csc(C2C3=C(Nc4ncnn42)c2ccccc2OC3)c1 (stereo not drawn) | -0.4 | 1.1* | -0.1 | 0.2 | 2.1 | 1.2
Nc1nc(SCc2ccccc2)sc1C(=O)N1CCCCC1 | 1.9 | -1.1 | 10.6* | 2.9 | 4.5 | 4.2
Cc1cccc(C2NC(=O)c3c(sc(C)c3C)N2)c1O (stereo not drawn) | 0.1 | 1.4* | 1.6 | 0.5 | 3.8 | 1.3
CC(C)N(CCO)C(=O)CCc1nnc(CCCc2ccccc2)o1 | 0.3 | -0.6 | 2.5 | 3.2 | 1.1 | 3.2
Cc1cccnc1NC(=S)Nc1ccc(Br)cc1Cl | 3.5 | -0.5 | 11.6* | 6.7* | 2.7 | 3.2
CN(CCOc1ccc(Cl)cc1)CC(O)c1ccccc1 (stereo not drawn) | 0.0 | -0.6 | 1.4 | 4.3* | 0.5 | 0.6
O=c1[nH]nc(Cc2ccc3ccccc3n2)c2ccccc12 | 1.5 | 1.0* | 3.7 | 0.9 | 6.5* | 5.2
Cc1cc(C)n2c(SCc3ccc(C#N)cc3)nnc2n1 | -1.2 | -1.4 | -3.2 | -0.2 | 0.4 | 2.5
N#CCC(=O)Nc1ccc(C(=O)OCC(=O)NC(=O)Nc2ccc3c(c2)OCCO3)cc1 | 4.2* | -0.4 | 9.6 | 1.8 | 3.8 | 2.1
C[C@@H]1CCN(C2CC2)S(=O)(=O)c2c(cccc2N2CC[C@@H](N(C)C)C2)O1 | -0.7 | -1.0 | 0.7 | nt | -0.5 | nt
Cc1ccc2nc(C3CCCCC3)c(Cc3cccc(F)c3)n2c1 | 0.2 | -1.4 | 0.4 | nt | -3.1 | nt
O=C(NCc1nc2ccccc2[nH]1)c1ccco1 | 0.4 | -0.7 | 2.0 | 0.2 | -0.4 | 1.8
Nc1ccc2oc(-c3ccccc3Cl)nc2c1 | 3.0 | -1.0 | 7.0 | -1.6 | 0.7 | -8.2
NC(N)=NC(=O)c1nc(Cl)c(N2CCCCCC2)nc1N | 3.2 | -0.8 | 12.5* | 0.1 | 0.2 | 2.9
CCN(CC)C(=O)CC[C@H]1CC[C@]2(CCCN(C(=O)c3ccc4ccccc4n3)C2)O1 | 0.3 | -0.9 | -0.9 | nt | -1.9 | nt
CC(=O)N(Cc1ccccc1)c1nccs1 | -0.2 | -0.8 | -5.1 | nt | -2.0 | nt
CC(c1nc2ccccc2[nH]1)N(C(=O)Cc1csc2ccccc12)c1cccnc1 (stereo not drawn) | -0.5 | -0.7 | -3.9 | nt | 0.4 | nt
Cc1cccc(C(=O)Nc2nnc(-c3ccco3)o2)c1 | 0.5 | -1.5 | 2.5 | -0.1 | 1.6 | 0.6
CC(=O)c1c(C)oc2c1cc(O)c1ccccc12 | 0.3 | -0.7 | 0.0 | 0.7 | -0.5 | 2.0
CCOC(=O)[C@@]12CN(C(=O)OC(C)(C)C)CC=C1N(Cc1ccc(OC)cc1)C(=O)[C@H]2CC(=O)NCC12CC3CC(CC(C3)C1)C2 | -1.4 | -1.6 | 2.4 | nt | -2.6 | nt
